According to PubChem BioAssay AID720541 (National Center for Advancing Translational Sciences (NCATS), 2013):
In all, about 1,300 compounds went through this assay and about 420 (32%) were called active. About 32% were inconclusive and are not listed. The list shows a part of the results. Unmarked numbers belong to inactive results. Calls come from the whole dose curve; as a rule, active = well fitted inhibition curve with a large enough effect; inconclusive = small, poorly fitted or top-dose-only effect; inactive = no such curve, though single readings can be large or run the other way.

Target: C-terminal-binding protein 1 (Homo sapiens) (UniProt Q13363)
Test: qHTS for Inhibitors of the Phosphatase Activity of Eya2: Carboxyl-terminal binding protein (CtBP) Counterscreen for Cherry-picked Compounds; note: nearly all actives have a fitted effect of over 65% in size
Conditions: purified protein-protein binding, AlphaScreen, 3 h; series mostly up to 46.1 µM; activity change, negative = inhibition: at the top concentration
Excerpt: The Eya protein family is an essential co-activator of the Six1 transcription factor. Six1 is a developmental gene that is abnormally re-expressed in a large percentage of breast cancers. This over-expression plays a causal role in the initiation and metastatic development of breast cancers. The Eya family of protein is also found to contain a unique HAD phosphatase domain with protein tyrosine phosphatase activity which can potentially play a role in Six1-mediated breast tumorigenesis. Recently, Eya2 is found to dephosphorylate the histone variant H2AX and direct cells towards DNA repair instead of apoptosis in the event of DNA damage.
A 1536 well format, fluorescence based qHTS assay was developed and used to target the phosphatase activity of Eya2 (AID 488837). In addition, a CtBP counterscreen was developed using the AlphaScreen technology to evaluate compound selectivity to target […]. The data herein reports the activity of the cherry-picked compounds against the CtBP AlphaScreen. Compounds that are active or have > 100 fold selectivity vs. the Eya2 activity were excluded for further characterization. Inactivity is the desired outcome for the CtBP counterscreen.
NIH Chemical Genomics Center [NCGC]
NIH Molecular Libraries Probe Centers Network [MLPCN]
Assay Submitter (PI): Rui Zhao, University of Colorado Denver
Four microliters of reagent (25 nM GST-E1A, 25 nM CtBP-6x HIS) was dispensed in a 1536 well Greiner plates. Twenty-three nanoliter of test compounds (final concentration of 2.5 nM - 46 uM) and positive control E1A peptide inhibitor (final concentration of 0.14 nM - 4.6 uM) were added to the plates using the Kalypsys pintool equipped with a 1536 pin head. The plates was then incubated at room temperature for 2 hours followed by addition of 1 uL Alpha bead donor / acceptor mix (20 ug/mL final concentration). The assay plates were incubated for additional 1 hour at room temperature and protected from light. The AlphaScreen signal was obtained using the PerkinElmer EnVision plate reader using the 680 nm excitation and 520 - 620 nm emission filters. The data was normalized to the E1A peptide inhibitor for maximum inhibition and DMSO treated wells as negative control.
% is set by controls: 0 for no effect and ±100 for the full control effect; potency is the fitted concentration of half-maximal effect.

Row | SMILES | Potency | activity change, negative = inhibition [%]
1 | COC(=O)C(Sc1ccc(Cl)cc1)C1SC(=S)N(Cc2ccccc2)C1=O (configuration not stated) | – | -28.7
2 | COc1cc(CNCc2ccc(OC)cc2OC)cc(OC)c1 | – | 3.5
3 | Cc1oc(-c2ccc(-c3ccccc3)cc2)nc1CN(C)C1CCOC1 (configuration not stated) | – | -27.8
4 | C[C@H](CCC(=O)NCC(=O)O)[C@H]1CC[C@H]2[C@@H]3[C@H](O)C[C@@H]4C[C@H](O)CC[C@]4(C)[C@H]3C[C@H](O)[C@]12C | – | 2.71
5 | COc1ccc(N2CCN(C(=O)c3cc(-c4cc(OC)ccc4OC)nc4ccccc34)CC2)cc1 | 13.5 µM (active) | –
6 | NNC(=O)c1nc[nH]c1C(=O)Nc1ccccn1 | 8.49 µM (active) | –
7 | COc1ccc(C(NC(C)=O)c2ccc3cccnc3c2O)cc1OC (configuration not stated) | 1.35 µM (active) | –
8 | O=C(c1cccs1)N1CCC(c2nc3c(nnn3Cc3cccc(Cl)c3)c(=O)[nH]2)CC1 | 12 µM (active) | –
9 | CCN(CC)C(=O)c1ccc(-c2nnc(Nc3ccc(C(=O)NC)cc3)c3ccccc23)cc1 | 16.9 µM (active) | –
10 | CC1Cc2ccccc2N1NC(=O)c1ccc(Cl)c(S(N)(=O)=O)c1 (configuration not stated) | – | 3.62
11 | COC(=O)c1cc2c(ccc3ccccc32)oc1=O | 12 µM (active) | –
12 | O=C(CSc1nnc2c3ccccc3c3ccccc3c2n1)Nc1ccccc1F | 12 µM (active) | –
13 | COc1ccc(/C=C/C(=O)Nc2cccc(S(=O)(=O)N3CCOCC3)c2)cc1OC | 15.1 µM (active) | –
14 | CC1(C)CC2CC(C)(CN2/C=N/c2sc3c(c2C#N)CC(C)(C)NC3(C)C)C1 (configuration not stated) | – | -18.7
15 | COc1ccc(-c2csc(-c3ccc(C(=O)O)cc3)n2)cc1 | – | -13.9
16 | Cc1cc(O)cc(O)c1/C=N/NC(=O)c1ccc2c(c1)OCCO2 | 8.49 µM (active) | –
17 | CCn1cc(C(=O)OCC(=O)c2cc(C)n(-c3ccccc3F)c2C)c(=O)c2ccc(C)nc21 | 16.9 µM (active) | –
18 | O=c1cc2ncc(-n3cc([N+](=O)[O-])cn3)cn2[nH]1 | – | -1.64
19 | Cn1c(-c2cc(Cl)ccc2O)nc2c1c(=O)[nH]c(=O)n2Cc1ccccc1 | – | 7.81
20 | Cc1ccc(Nc2nc(N)nc(CSc3nnc(C)s3)n2)cc1 | – | -28.6
21 | COc1ccc(N2CCN(C(=O)Cc3ccc(Cl)cc3)CC2)cc1 | – | -20.1
22 | CCOc1ccc(C2C3=C(Nc4nc(N)[nH]c(=O)c42)c2ccccc2C3=O)cc1 (configuration not stated) | 2.39 µM (active) | –
23 | CCOc1ccc(NC(=O)c2sccc2-n2cccc2)cc1 | – | -14.2
24 | COc1cc(OC)c(OC)cc1/C=C/c1nccc2ccccc12 | 7.57 µM (active) | –

Row | SMILES | Potency | activity change, negative = inhibition [%]
25 | COC(=O)c1sc2cc(C(F)(F)F)cnc2c1-c1cccnc1 | – | 2.52
26 | NC(N)=Nc1nc2cc([N+](=O)[O-])ccc2o1 | – | -12.5
27 | c1ccc2cc(CSCc3nc4ccccc4[nH]3)ccc2c1 | – | -16.5
28 | COc1ccc(-c2cn(Cc3ccc4c(c3)C(=O)c3ccccc3C4=O)nn2)cc1 | – | -4.47
29 | Cc1ccc(NC(=O)c2ccc3[nH]c(=O)c(=O)[nH]c3c2)nc1 | 6.75 µM (active) | –
30 | CCOc1ccc2c(c1)C(c1ccc(C)cc1)=NNC(c1ccc(OC)cc1)=N2 | – | -25.4
31 | Nc1n[nH]c2cc(=O)n(-c3ccc(Cl)cc3)nc12 | – | -21.1
32 | CC(C)S(=O)(=O)c1cnc(-c2ccccn2)nc1N | 13.5 µM (active) | –
33 | COc1ccc2cc(C(=O)N3CCN(c4ccc(F)cc4)CC3)[nH]c2c1 | – | -1.7
34 | Cn1c(=O)c(N)c2c3c(c(Br)ccc31)C(=O)c1ccccc1-2 | 9.53 µM (active) | –
35 | O=C(NCc1ccc2c3c(cccc13)C(=O)N2)c1cccs1 | – | -16.3
36 | Cc1[nH]n(-c2cccc3ccccc23)c(=O)c1C=Nc1ccc2[nH]c(=O)[nH]c2c1 | 7.57 µM (active) | –
37 | Cc1cccc(-n2c(O)c(C=Nc3ccccc3)c3ccccc3c2=O)n1 | – | -17.4
38 | O=C(/C=C/c1ccccc1)Oc1ccc(C(=S)N2CCOCC2)cc1 | 0.239 µM (active) | –
39 | COc1cccc(NC(=O)c2ccc3c(c2)CCN3S(C)(=O)=O)c1 | – | -12.5
40 | CCC(=O)Nc1ccc(C(=O)COC(=O)c2nc3nccc(C)n3n2)cc1 | – | -5.45
41 | CN(C)c1ccc(/C=C/C=C2/C=Cc3ccccc32)cc1 | 5.36 µM (active) | –
42 | CCOC(=O)CNC(=O)C1CCCN(c2ncccn2)C1 (configuration not stated) | – | 12.5
43 | CC1C=CCC2C(=O)N(c3ccc(OC(=O)c4cccs4)cc3)C(=O)C12 (configuration not stated) | – | -14.7
44 | CN(C)c1ccc(C2C=Cc3ccccc32)c2ccccc12 (configuration not stated) | 9.53 µM (active) | –
45 | Oc1ccc(-c2nc3c4c(ncn3n2)-c2ccccc2CC42CCCC2)cc1 | – | -5.04
46 | O=c1[nH][nH]cc1C=Nc1cc(Cl)ccc1O | 8.49 µM (active) | –
47 | C=C(C)COc1ccc(-c2nc(N)nc(C)c2-c2ccc(OC)cc2)c(O)c1 | 6.01 µM (active) | –
